From publication PMC12136788
Changes are numbered by the printed parent chain. In all, about 24,000 sequences were measured (“enrichment r”: median about 0.99, highest 2% from about 3.7 on). The full list was thinned out, with the highest values kept by preference.

T1: UNK ZnF1-3 (human, UniProt Q9C0B0 31-174)
T1 sequence: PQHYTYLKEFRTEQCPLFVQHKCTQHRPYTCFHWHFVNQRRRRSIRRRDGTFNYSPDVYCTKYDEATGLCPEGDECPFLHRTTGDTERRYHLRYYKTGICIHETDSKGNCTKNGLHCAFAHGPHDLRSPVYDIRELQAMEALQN

B1: chr10:33190432:33190433:-_ENSG00000150093_ENST00000302278|hu_mus|hu_hu_hu_mus_True|68_98 (ssRNA)
RNA: GGGAGUUCUACAGUCCGACGAUCUACAUUUUCCAAACCUGCACAUGAAUAAAACCCUGGCCACAGAGCCCUAAAGCUACCCUACUGUGACUAAGAUGCUGCUGCUGUGAGCUUGGUGUUGCAAAAUCCGCCUGAGUAGGAUUCCAACAGAGGAUUGAGCAUCA
B2: chr6:35837335:35837336:-_ENSG00000096063_ENST00000361690|hu_mus|FALSE|FALSE (ssRNA)
RNA: GGGAGUUCUACAGUCCGACGAUCGGGCUCCUGCUCAUCCCCAGAAGGUGUAUCUGCCCGAAUGCUCUCCUCCAGCUGGGUGAUGUCCUGUCGGGUGAGUGACUGCUCUGCAGAGGAUUGGCACACCAUGGUCUCAGAGGCCGUCAACAGAGGAUUGAGCAUCA
B3: chr2:126475859:126475860:-_ENSMUSG00000027361_ENSMUST00000110424|mus_mus|FALSE|FALSE (ssRNA)
RNA: GGGAGUUCUACAGUCCGACGAUCAGUUUCUGAAGAAUUGGACAAUGGGGCAGAAGCUUCAGCUAAGGCAGCUAACGUAGCUAAUACUGACGUAGAGGAGUUUCCAAACUGAACAGCAGAUACUCCUGUUUCAUCUGUGAGGUUCAACAGAGGAUUGAGCAUCA
B4: chr17:25041749:25041750:-_ENSMUSG00000024163_ENSMUST00000117509|mus_hu|FALSE|FALSE (ssRNA)
RNA: GGGAGUUCUACAGUCCGACGAUCCGAGGGAUAGGGGCGCUUGGCCGGAGGGGGGCUGGAGGAAGAGCUGAAGAGGCGGCUGAAGAACUGCCAGAUGGUCGACUUCUUCUUCUCCUGGACGGAUGGGUGCUCUCGGGACGCUCUCAACAGAGGAUUGAGCAUCA
B5: chr17:60770872:60770873:+_ENSG00000011028_ENST00000303375|hu_hu|hu_hu_hu_mus_True|48_88 (ssRNA)
RNA: GGGAGUUCUACAGUCCGACGAUCUCUUUAAAAAAAAAAAAAAAAAGUUUAAAAACAAUAGCACAUUUCGAGAAUCAAGAACUACAAAGAAAGGGCCGCUUUGAGUUUUUGUUCACAUCGUCCUGCACUGGGACACGGGGACUGCAACAGAGGAUUGAGCAUCA
B6: chr17:60770872:60770873:+_ENSG00000011028_ENST00000303375|hu_hu|hu_hu_hu_mus_True|88_88 (ssRNA)
RNA: B5 RNA with A87U, G88A, A89G, A91G, G94U
B7: chr17:60770872:60770873:+_ENSG00000011028_ENST00000303375|hu_hu|hu_hu_hu_mus_True|18_88 (ssRNA)
RNA: GGGAGUUCUACAGUCCGACGAUCUCUUUAAAAAAAAAAAAAAAAAGUUUAAAAACAAUAGCACAUUUCGAGAAUCAAGAACUACAAUAGAGGGUCCGCUUUGAGUUUUUGUUCACAACAUUGUCCCCUGGGACACGGGGACUGCAACAGAGGAUUGAGCAUCA
B8: chr17:60770872:60770873:+_ENSG00000011028_ENST00000303375|hu_hu|hu_hu_hu_mus_True|48_58 (ssRNA)
RNA: B5 RNA with U47A, U48C, U49A, A52C, C55U, A77U, G78C, A86G
B9: chr17:60770872:60770873:+_ENSG00000011028_ENST00000303375|hu_hu|hu_hu_hu_mus_True|18_18 (ssRNA)
RNA: B7 RNA with U47A, U48C, U49A, A52C, C55U
B10: chr17:60770872:60770873:+_ENSG00000011028_ENST00000303375|hu_hu|hu_hu_hu_mus_True|18_58 (ssRNA)
RNA: B7 RNA with U47A, U48C, U49A, A52C, C55U, A77U, G78C, A86G
B11: chr17:60770872:60770873:+_ENSG00000011028_ENST00000303375|hu_hu|hu_hu_hu_mus_True|18_48 (ssRNA)
RNA: B7 RNA with U47A, U48C, U49A, A52C, C55U, U87A, A88G, G89A, G91A, U94G
B12: chr17:60770872:60770873:+_ENSG00000011028_ENST00000303375|hu_hu|hu_hu_hu_mus_True|1_1 (ssRNA)
RNA: GGGAGUUCUACAGUCCGACGAUCUCUUUAAAAAAAAAAAAAAAAAGACAAACAAUAAUAGCACAUUUCGAGAAUCAAGAACUACAAUAGAGGGUCCGCUUUGAGUUUUUGUUCACAUCGUCCUGCACUGGGACACGACCAGGACAACAGAGGAUUGAGCAUCA
B13: chr17:60770872:60770873:+_ENSG00000011028_ENST00000303375|hu_mus|FALSE|FALSE (ssRNA)
RNA: B12 RNA with A137G, C138G, C139G, G141C, G142U, A143G
B14: chr17:60770872:60770873:+_ENSG00000011028_ENST00000303375|hu_hu|hu_hu_hu_mus_True|48_48 (ssRNA)
RNA: B5 RNA with U47A, U48C, U49A, A52C, C55U
B15: chr17:60770872:60770873:+_ENSG00000011028_ENST00000303375|hu_hu|hu_hu_hu_mus_True|1_8 (ssRNA)
RNA: B12 RNA with C127A, U128C, G130C, G131U, A132G, C133U, A134C, C135G, G136C
B16: chr13:100200933:100200934:-_ENSMUSG00000052727_ENSMUST00000064762|mus_hu|FALSE|FALSE (ssRNA)
RNA: GGGAGUUCUACAGUCCGACGAUCAGAGGUGAGUGAGGCAUAUAAGGACAUAUCUCUGGGAGGAGCAACAUCGGAUAGAGUAUCUUCUUGGAGAGGAGAAGCGAUCUGAGAAGGGGUAUGAGCAGAAGAGGUGGACGGGGAGGCCAACAGAGGAUUGAGCAUCA
B17: chr14:21343058:21343059:-_ENSMUSG00000021816_ENSMUST00000161445|perfect_dup|FALSE|FALSE (ssRNA)
RNA: GGGAGUUCUACAGUCCGACGAUCUGUAGUUUGACUUUUUCUGUACAUUCUAUAGCCUGCAUCUUGAGCUUCAUGAGCUCUAAUAAUCGAUAACAAAUUAUUGUUUUGCAAAAAUUCACACACUGCUGGAUAGUUAUAAAAAUACAACAGAGGAUUGAGCAUCA
B18: chr2:216981417:216981418:+_ENSG00000079246_ENST00000392132|hu_hu|hu_hu_hu_mus_True|58_68 (ssRNA)
RNA: GGGAGUUCUACAGUCCGACGAUCCUGAUACUGGUCCUUGCCAGCAAGGGCAUUAUCAGUGCCAUCUGUACCAAACAGGACUAAAGCAAUCUCAUCUUUGCUCUCCGAAAAUACCUGUCGUUGGACAAACAUAGUCAUCACUUUCAACAGAGGAUUGAGCAUCA
B19: chr6:40197388:40197389:+_ENSMUSG00000057716_ENSMUST00000061740|mus_mus|mus_mus_mus_hu_False|68_108 (ssRNA)
RNA: GGGAGUUCUACAGUCCGACGAUCGAGUUGUCAGUUUGGAUUUAUUCCACCUCUGUUUGGGUGCUAGUAAGAUAGAUUGUUAUUUUGGGAUUCAUGGCCUUGAAUAUCAAGAGGGAAAGGAAGAGGAUGGAAAGAGUCAAGAGUCAACAGAGGAUUGAGCAUCA
B20: 33360611_33360731_3434_3pUTR_ENSMUSG00000024378_ENSMUST00000025236|mouse|control|control (ssRNA)
RNA: GGGAGUUCUACAGUCCGACGAUCCUAUGGACUGCUAUAAGCCCUUCCCCCAGCCCCAGGUACUUUUGCAAGAGCAGAGAACGCUCUUUCACUACCAUCACCUCCCAGCCUCUGCUGGGAUACUCUGAGUUACACGUAUGGCUUCAACAGAGGAUUGAGCAUCA
B21: chr7:7679991:7679992:-_ENSG00000106399_ENST00000396682|hu_hu|hu_hu_hu_mus_False|8_8 (ssRNA)
RNA: GGGAGUUCUACAGUCCGACGAUCUGGGAUGAAUCUUUUCCAGCUUCCCCACGAAGCACACGGGCCGGUCGAUAUACUGUGGUAACAUGCUGGCGUUGACGCGCGCUUUGGGGAGCUGCAUUAUGUCCACCAUGAUUCUGCCGCCAACAGAGGAUUGAGCAUCA
B22: 142153747_142154939_927_CDS_ENSG00000109445_ENST00000262990|human|control|control (ssRNA)
RNA: GGGAGUUCUACAGUCCGACGAUCAUAAGCAUCAUACCCAGAAGCUCCAUCUCCCUCUUCACCUCCAGUCUGCCUGCCAAAUUUCAGGGAGCGUGUUGACAUGCUAAGGUCCUUAGUCUCCUGAGUUUCAUGCCCACAUUUAGGCAACAGAGGAUUGAGCAUCA

target: T1, UNK ZnF1-3; assay: nsRBNS (natural sequence RNA bind-n-seq); RBNS binding buffer (assumed for nsRBNS): 25 mM Tris pH 7.5, 150 mM KCl, 3 mM MgCl2, 0.01% Triton X-100, 500 ug/ml BSA, 20 U/ml SUPERase-In, 4 C; UNK is unkempt and MSI1 is Musashi-1; names of the RNAs are library labels; protein concentration not given here; high values mean tight binding

Row | Binder | binding signal [enrichment R]
1 | B1 | 0.909
2 | B2 | 3.58
3 | B3 | 1.31
4 | B4 | 1.43
5 | B5 | 3.6
6 | B6 | 4.21
7 | B7 | 3.34
8 | B8 | 3.59
9 | B9 | 4.15
10 | B10 | 3.65
11 | B11 | 3.63
12 | B12 | 3.11
13 | B13 | 4.24
14 | B14 | 3.87
15 | B15 | 3.63
16 | B16 | 3.67
17 | B17 | 1.03
18 | B18 | 0.678
19 | B19 | 2.09
20 | B20 | 0.77
21 | B21 | 0.487
22 | B22 | 1.39
